DAGLB inh: DAGLB lipase inhibitors, primary screen, biochemical, fluorescence, HTS; Diacylglycerol lipase-beta (Homo sapiens), Q8NCG7; HEK293T DAGLB membrane lysate, EnzChek fluorogenic substrate; inhibition, % at 5.17 µM; hit rate 0.059% among 340,000; in the data active = inhibition above about 34%;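 also: 0% = enzyme with vehicle and 100% = wells lacking enzyme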
Target sequence (Q8NCG7 whole entry, looked up): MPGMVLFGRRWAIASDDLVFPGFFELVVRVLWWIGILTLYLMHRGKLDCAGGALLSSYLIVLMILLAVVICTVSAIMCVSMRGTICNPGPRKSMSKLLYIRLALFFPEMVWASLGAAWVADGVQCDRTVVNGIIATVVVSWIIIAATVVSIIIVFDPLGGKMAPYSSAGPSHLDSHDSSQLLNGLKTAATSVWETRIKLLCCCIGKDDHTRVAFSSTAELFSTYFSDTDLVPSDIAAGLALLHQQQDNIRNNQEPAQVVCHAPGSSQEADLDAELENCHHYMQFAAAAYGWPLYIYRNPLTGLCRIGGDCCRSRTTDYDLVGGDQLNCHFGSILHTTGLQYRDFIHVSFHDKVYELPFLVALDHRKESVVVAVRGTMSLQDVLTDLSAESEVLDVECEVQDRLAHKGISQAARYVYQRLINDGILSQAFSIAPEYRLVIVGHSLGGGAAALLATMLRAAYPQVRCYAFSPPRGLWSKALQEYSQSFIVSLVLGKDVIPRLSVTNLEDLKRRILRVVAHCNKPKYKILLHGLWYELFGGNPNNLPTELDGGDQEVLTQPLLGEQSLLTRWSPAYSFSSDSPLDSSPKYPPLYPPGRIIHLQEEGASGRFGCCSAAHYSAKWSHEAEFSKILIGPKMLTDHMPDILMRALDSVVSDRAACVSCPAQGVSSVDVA
Pemphigus Ab inh: inhibitors of pemphigus antibody binding to DSG3, primary screen, biochemical, bead-based, flow cytometry, scFv-GFP | Desmoglein-3 (Homo sapiens), P32926 | DSG3-coupled beads, scFv-anti-DSG3-GFP binding; active compounds read low | binding (percent of control), % at 10 µM | hit rate 0.48% among 310,000;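 active = binding more than 3 SD below its plate's average and above zero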;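 also: hits lower antibody fragment binding to DSG3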
NadD block: inhibitors of S. aureus NadD, primary screen, biochemical, colorimetric, uHTS; Nicotinate-nucleotide adenylyltransferase NadD (Staphylococcus aureus N315); purified NadD enzyme, colorimetric absorbance read-out; inhibition, % at 20 µM; hit rate 0.78% among 360,000; AID 602399, 2012; in the data active = inhibition above about 26%
MsrA inh: bovine MsrA enzyme inhibitors, primary screen, biochemical, absorbance, HTS | hit rate 0.75% among 360,000 | Methionine sulfoxide reductase A (Bos taurus) | inhibition, % at 15.5 µM | purified bovine MsrA, absorbance read-out;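 also: 0% = vehicle wells with enzyme and 100% = reference inhibitor wells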
rCAG RNA binder: binders of r(CAG) RNA repeats, primary screen, biochemical, fluorescence; r(CAG) RNA repeat, TO-PRO-1 dye displacement fluorescence; AID 651821, 2012; inhibition, % at 3 µM; hit rate 1.3% among 370,000;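 active = inhibition above the plate cutoff, the mean of all test compounds on that plate plus 3 SD, cut at about 35% in these data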;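 also: 0% = DMSO alone and 100% = 100 µM mitoxantrone as full dye displacement; higher means more dye released from RNA so lower well fluorescence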
MsrA act: bovine MsrA enzyme activators, primary screen, biochemical, absorbance, HTS; Methionine sulfoxide reductase A (Bos taurus); purified bovine MsrA, absorbance read-out; activation, % at 10.6 µM; hit rate 0.3% among 360,000; in the data active = activation above about 7.5%;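 also: 0% = vehicle and 100% = reference activator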
MsrA conf: bovine MsrA inhibitors, retest, confirmation, biochemical, absorbance, HTS; shares compounds with MsrA inh; hit rate 41% among 2,300; purified bovine MsrA, absorbance read-out; inhibition, % at 15.5 µM;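 also: coupled to thioredoxin reductase with NADPH and selenocystamine and DMSO as substrate; 0% = vehicle only and 100% = full effect of reference inhibitor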
* hit, by the source's call; / = not tested or not shown. Shown are actives, neighbours in structure and some others; about 3.2% of the full set was active somewhere. Rule as the data show it, unless noted: active = inhibition above about 4.5%; inactive = the rest.

SMILES	DAGLB inh	Pemphigus Ab inh	NadD block	MsrA inh	rCAG RNA binder	MsrA act	MsrA conf
Cc1ccc(C(=O)N/N=C\c2cccnc2)s1	0.7	103.0	-1.4	1.6	-0.8	-1.6	/
CN(CCc1ccccc1)C(=O)c1ccc(NC(=O)Cc2ccc(NC(=O)C3CCN(S(=O)(=O)c4cccc([N+](=O)[O-])c4)CC3)cc2)cc1	0.8	103.1	19.3	0.7	15.1	-4.7	/
COc1ccc2nc(C)cc(N/N=C/c3ccc(F)cc3)c2c1	4.1	173.6	4.5	42.0*	26.7	-7.2	53.8*
Oc1ccc(/C=N\Nc2cc(N3CCOCC3)nc(N3CCOCC3)n2)c(O)c1	1.9	113.6	7.5	5.3*	11.0	-5.6	4.2
O=C(N/C(=C/c1ccc([N+](=O)[O-])cc1)C(=O)N1CCOCC1)c1ccco1	2.2	113.7	4.1	4.9*	0.3	-5.5	4.5
O=C(NCc1ccccc1Cl)C1CCC(CNS(=O)(=O)c2cccc3cccnc23)CC1 (stereo unspecified)	/	/	/	/	20.3	/	/
CCN(CC)C(=O)CSc1nc2c(sc(=S)n2-c2ccccc2)c(=O)n1-c1ccccc1OC	0.5	92.2	0.1	2.8	-0.7	-4.2	/
O=C(Cn1nc(-c2ccccc2)ccc1=O)NCCc1ccc(F)cc1	/	/	/	/	1.8	/	/
c1ccc2c(c1)nc(-c1ccncc1)n1nnnc21	-0.8	97.9	1.0	13.3*	2.5	-6.6	12.3*
CCN(C)C1CN(Cc2cn(Cc3ccc(C(F)(F)F)cc3)nn2)S(=O)(=O)C1 (stereo unspecified)	/	/	-2.3	1.1	0.8	-9.2	/
O=Cc1c(-c2ccc(F)cc2)nc2ccccn12	0.4	/	4.1	9.1*	2.5	-0.8	2.9
Cc1c(NC(=S)N/N=C/C=C/c2ccc([N+](=O)[O-])cc2)c(=O)n(-c2ccccc2)n1C	3.8	/	9.1	9.8*	7.7	-2.9	4.9*
CCCS(=O)(=O)c1c(S(=O)(=O)CCC)c2c(N)cccn2c1C(=O)OC	-3.3	104.6	2.9	5.2*	23.9	-13.5	1.4
COc1ccc(C(=O)N/C(=C\c2cn(C)c3ccccc23)C(=O)NCCN2CCOCC2)cc1OC	1.6	101.8	-2.8	4.8*	4.2	-11.7	4.3
O=c1/c(=C/c2ccco2)sc2n1CN(c1ccccc1)CN=2	0.0	/	-2.3	5.0*	1.6	-6.9	6.1*
CCOC(=O)N1CCC(Nc2c(-c3ccc(C)cc3)c(=O)c2=O)CC1	1.0	105.5	-3.1	4.9*	-5.0	-3.8	3.3
CCOc1ccc(-c2noc(-c3ccncc3)n2)cc1OCC	-8.9	98.4	-3.9	0.6	-7.2	-1.6	/
CC1C[N+](=C2C=C(N3CCOCC3)CC(C)(C)C2)CC(C)O1 (stereo unspecified)	1.4	86.9	15.4	11.1*	-0.4	-13.2	6.7*
COc1ccc(-c2csc(/C(C#N)=C/Nc3ccc4c(c3)OCCO4)n2)cc1	0.1	100.3	9.0	-1.2	1.9	-4.6	/
O=C(N/N=C/c1ccco1)c1cc2ccccc2o1	0.9	98.3	-2.4	6.0*	-2.5	-6.0	7.6*
COc1ccc(/C=C/C(=O)O/N=C(\N)c2ccccn2)cc1OC	1.7	105.0	-0.4	4.8*	1.5	-1.9	3.5
CC(C)c1nc2sc3c(=S)nc[nH]c3c2c2c1CCC2	-1.2	114.5	9.3	-0.4	10.4	-5.4	/
Cc1ccc(OCC(C)CN2CCC(C(O)(c3ccccc3)c3ccccc3)CC2)cc1 (stereo unspecified)	/	/	/	/	2.3	/	/
COc1cc(/C=N/NC(=O)c2ccc3c(c2)OCO3)ccc1O	0.4	105.2	-2.2	6.3*	-1.1	-3.8	3.8
COC(=O)[C@H](C)NC(=O)[C@H](CC(C)C)NC(=O)OC(C)(C)C	/	/	/	/	2.4	/	/
SMILES	DAGLB inh	Pemphigus Ab inh	NadD block	MsrA inh	rCAG RNA binder	MsrA act	MsrA conf
CCOc1cc(/C=N/NC(=O)c2ccc3c(c2)OCCO3)cc(Br)c1O	-5.8	112.1	13.5	6.0*	11.2	-4.1	6.9*
CCOc1cccc(C2C(C(=O)c3ccc(C)o3)=C(O)C(=O)N2c2nnc(C)s2)c1 (stereo unspecified)	1.6	108.0	8.5	-0.1	3.0	0.4	/
C[C@H]1C=C(C(=O)NCc2nc3ccccc3[nH]2)O[C@@H](OCc2ccc(CO)cc2)C1	-2.2	103.8	-2.6	-0.9	-5.0	-5.1	/
CCc1cc(C(=O)Cc2nc3ccccc3[nH]2)c(O)cc1O	3.1	101.6	2.1	5.0*	7.4	-2.5	4.4
Cc1nc(SCC(=O)NCc2ccco2)c2c3c(sc2n1)CCCC3	-15.8	108.9	10.1	0.8	1.2	-1.1	/
O=C(Cn1cncn1)N/N=C/c1cc([N+](=O)[O-])ccc1O	1.4	91.7	-6.1	4.2	-0.9	-1.2	/
Cc1ccc(N2C(=O)N3[C@H](c4ccc(F)cc4)[C@@H]4C(=O)N(C5CCCCC5)C(=O)[C@@H]4[C@]3(C)C2=O)cc1	1.7	109.2	-1.8	/	/	-0.3	/
Cc1ccc(S(=O)(=O)N2CCN(C(=O)COC(=O)COc3ccccc3C(C)C)CC2)c(C)c1	-1.9	114.9	-4.7	-0.5	1.0	0.3	/
CCCS(=O)(=O)NC(=O)C1(C)CCN(C(=O)c2cncc(Br)c2)C1 (stereo unspecified)	/	/	4.2	-0.8	-1.2	-2.0	/
CCOc1ccc(NC(=O)c2ccc3c(SCC(=O)O)c4c(nc3c2)CCCC4)cc1	1.6	98.9	13.0	0.3	3.8	-1.2	/
Cc1ccc(C)n1-n1cnc2scc(-c3cccs3)c2c1=O	-2.0	106.9	1.2	5.5*	2.7	-1.6	1.6
Cc1cc(C)nc(N/N=C/c2ccccc2OCC(=O)O)n1	-1.8	102.8	-1.0	2.8	-0.1	-1.8	/
COCc1nnc(NS(=O)(=O)c2ccc(Cl)cc2)s1	-0.4	103.7	1.2	-0.6	1.7	-3.6	/
CCC(C)c1ccc2oc(-c3ccc(NC(=O)c4ncn[nH]4)cc3)nc2c1 (stereo unspecified)	3.4	102.9	16.1	0.3	10.7	-4.6	/
N#C/C(=C\c1ccco1)C(=O)Nc1cccc2ncccc12	-1.7	100.8	1.6	6.0*	0.0	-5.7	5.3*
O=C(Cn1ccc(C(F)(F)F)n1)N/N=C/c1ccc(N2CCOCC2)cc1	1.2	104.4	-0.8	5.2*	-4.2	-4.2	4.2
O=C1NC(=O)/C(=C/c2ccco2)N1	-2.1	105.9	-3.6	7.9*	0.1	-7.3	6.2*
COCCNc1nc(Nc2ccccc2Cl)c2sccc2n1	/	/	3.7	1.5	-1.6	-2.3	/
Cc1ccn2c(C(=O)N/N=C\c3ccc4c(c3)OCO4)c(C)nc2c1	0.5	100.1	0.3	7.3*	-0.1	-10.2	5.5*
COc1ccc(NS(=O)(=O)c2cc([N+](=O)[O-])ccc2N/N=C\c2c(C)[nH]c3ccccc23)cc1	0.4	125.5	26.6	-0.3	6.7	-3.2	/
